Test results reported in PubChem BioAssay (NCATS).
Inconclusive results are not listed. Entries that show only a call come without a potency. Unmarked numbers belong to inactive results. Activity calls are given as the source filed them. Calls come from the whole dose curve; as a rule, active = well fitted curve in the direction sought with a large enough effect; inconclusive = small, poorly fitted or top-dose-only effect, or another doubt; inactive = no such curve, though single readings can be large; an effect the other way counts as inactive or inconclusive.

Legend:
[1] = qHTS of pediatric cancer cell lines to identify multiple opportunities for drug repurposing: Primary screen for SJ-GBM2 cells (AID 1347091)
Summary of the method: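 Viability measured as metabolically active cells via CellTiter-Glo luminescence following 48 hours of compound exposure, 11-point dilutions in confirmatory testing. 500-1,000 cells/well plated 5 hours before dosing; controls were DMSO and 2.3 µM bortezomib.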

[2] = qHTS of pediatric cancer cell lines to identify multiple opportunities for drug repurposing: Primary screen for A673 cells (AID 1347092); note: nearly all actives have a fitted effect of over 45% in size
Summary of the method: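 Titration-based qHTS on A673 cells: MIPE compounds spanned 11 points (0.78 nM to 46 µM final), NPC compounds 8 points (0.59 nM to 46 µM final). Viability after 48 h was measured by ATP luminescence.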

[3] = qHTS of pediatric cancer cell lines to identify multiple opportunities for drug repurposing: Primary screen for SK-N-MC cells (AID 1347093); note: potency is the fitted concentration of half-maximal effect; for activity change, negative = cytotoxic: series mostly up to about 46 µM
Summary of the method: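 Metabolically active cells were quantified by ATP-dependent luminescence (CellTiter-Glo, 15 min at room temperature) following 48 h treatment. Cells had been plated at 500-1,000 per well and settled for 5 h beforehand.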

[4] = qHTS of pediatric cancer cell lines to identify multiple opportunities for drug repurposing: Primary screen for BT-37 cells (AID 1347094); note: series mostly up to about 57 µM
Summary of the method: (§1)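 Phenotypic viability qHTS, 48 h compound exposure, CellTiter-Glo luminescence read-out; multi-concentration dosing so that potency and efficacy derive directly from the primary screen's curves.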

[5] = qHTS of pediatric cancer cell lines to identify multiple opportunities for drug repurposing: Primary screen for NB-EBc1 cells (AID 1347095)
Summary of the method: as §1

[6] = qHTS of pediatric cancer cell lines to identify multiple opportunities for drug repurposing: Primary screen for U-2 OS cells (AID 1347096); note: nearly all actives have a fitted effect of over 50% in size
Summary of the method: (§2)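 Viability after 48 h compound treatment at 37C, 500-1,000 cells/well, read as ATP luminescence with CellTiter-Glo. Primary screens used 11-point (MIPE, 0.78 nM-46 µM) or 8-point (NPC, 0.59 nM-46 µM) final concentrations; follow-up screens used 11-point dilutions.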

[7] = qHTS of pediatric cancer cell lines to identify multiple opportunities for drug repurposing: Primary screen for SK-N-SH cells (AID 1347098);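 note: DMSO served as neutral control and bortezomib at 2.3 µM as positive control; nearly all actives have a fitted effect of over 65% in size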
Summary of the method: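 Cells (500-1,000/well) rested 5 h, then received compounds for 48 h; metabolically active cells were measured by CellTiter-Glo luminescence. Final concentrations spanned up to 46 µM (MIPE, 11-point) or 0.59 nM-46 µM (NPC, 8-point) in primary screens, 11-point in follow-ups.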

[8] = qHTS of pediatric cancer cell lines to identify multiple opportunities for drug repurposing: Primary screen for NB1643 cells (AID 1347099); note: nearly all actives have a fitted effect of over 50% in size
Summary of the method: as §1

[9] = qHTS of pediatric cancer cell lines to identify multiple opportunities for drug repurposing: Primary screen for LAN-5 cells (AID 1347100)
Summary of the method: as §2

[10] = qHTS of pediatric cancer cell lines to identify multiple opportunities for drug repurposing: Primary screen for Saos-2 cells (AID 1347097); note: nearly all actives have a fitted effect of over 40% in size
Summary of the method: as §1

CC(C)(Oc1ccc(CCNC(=O)c2ccc(Cl)cc2)cc1)C(=O)O
Potency [1]: inactive
Potency [2]: inactive
Potency [3]: inactive
Potency [4]: inactive
Potency [5]: inactive
Potency [6]: inactive
Potency [7]: inactive
Potency [8]: inactive
Potency [9]: inactive

CN(C)C/C=C(/c1ccc(Br)cc1)c1cccnc1
Potency [1]: inactive
Potency [2]: inactive
Potency [3]: inactive
Potency [4]: inactive
Potency [5]: inactive
Potency [6]: inactive
Potency [10]: inactive
Potency [8]: inactive
Potency [9]: inactive

CC(N=C(NC#N)Nc1ccncc1)C(C)(C)C (stereo not drawn)
Potency [1]: inactive
Potency [2]: inactive
Potency [3]: inactive
Potency [4]: inactive
Potency [5]: inactive
Potency [6]: inactive
Potency [10]: inactive
Potency [9]: inactive

N[C@@H](COP(=O)(O)O)C(=O)O
Potency [1]: inactive
Potency [2]: inactive
Potency [3]: inactive
Potency [4]: inactive
Potency [5]: inactive
Potency [6]: inactive
Potency [7]: inactive
Potency [8]: inactive
Potency [9]: inactive

CNCCC(Oc1ccccc1OC)c1ccccc1 (stereo not drawn)
Potency [1]: inactive
Potency [2]: inactive
Potency [3]: inactive
Potency [4]: inactive
Potency [5]: inactive
Potency [6]: inactive
Potency [7]: inactive
Potency [9]: inactive

CCN(CC)CC(=O)Nc1c(C)cccc1C
Potency [1]: inactive
Potency [2]: inactive
Potency [3]: inactive
Potency [4]: inactive
Potency [5]: inactive
Potency [6]: inactive
Potency [7]: inactive
Potency [8]: inactive
Potency [9]: inactive

CN(C)CC[C@@H](c1ccc(Br)cc1)c1ccccn1
Potency [1]: inactive
Potency [2]: inactive
Potency [3]: inactive
Potency [4]: inactive
Potency [5]: inactive
Potency [6]: inactive
Potency [7]: inactive
Potency [9]: inactive

CN(C)C(=O)Oc1ccc[n+](C)c1
Potency [1]: inactive
Potency [2]: inactive
Potency [3]: inactive
Potency [4]: inactive
Potency [5]: inactive
Potency [6]: inactive
Potency [10]: inactive
Potency [8]: inactive
Potency [9]: inactive

COc1ccc(CN(CCN(C)C)c2ccccn2)cc1
Potency [1]: inactive
Potency [2]: inactive
Potency [3]: inactive
Potency [4]: inactive
Potency [5]: inactive
Potency [6]: inactive
Potency [7]: inactive
Potency [9]: inactive

CN(C)CCOC(=O)COc1ccc(Cl)cc1
Potency [1]: inactive
Potency [2]: inactive
Potency [3]: inactive
Potency [4]: inactive
Potency [5]: inactive
Potency [6]: inactive
Potency [10]: inactive
Potency [8]: inactive
Potency [9]: inactive

Cc1cc(C)c(/C=C2\C(=O)Nc3ccccc32)[nH]1
Potency [1]: inactive
Potency [2]: inactive
Potency [3]: 18.8 µM (active)
Potency [4]: inactive
Potency [5]: inactive
Potency [6]: inactive
Potency [7]: inactive
Potency [9]: inactive

C#CCN(C)CCCOc1ccc(Cl)cc1Cl
Potency [1]: inactive
Potency [2]: inactive
Potency [3]: inactive
Potency [4]: inactive
Potency [5]: inactive
Potency [6]: inactive
Potency [7]: inactive
Potency [8]: inactive
Potency [9]: inactive

CNC1(C)C2CCC(C2)C1(C)C (stereo not drawn)
Potency [1]: inactive
Potency [2]: inactive
Potency [3]: inactive
Potency [4]: inactive
Potency [5]: inactive
Potency [6]: inactive
Potency [7]: inactive
Potency [8]: inactive
Potency [9]: inactive

FC(F)(F)c1ccccc1-n1ccnc1
Potency [1]: inactive
Potency [2]: inactive
Potency [3]: inactive
Potency [4]: inactive
Potency [5]: inactive
Potency [6]: inactive
Potency [10]: inactive
Potency [8]: inactive
Potency [9]: inactive

O=C(O)CN(CCOCCOCCN(CC(=O)O)CC(=O)O)CC(=O)O
activity change, negative = cytotoxic [1]: 26.6% [at 0.597 µM]
activity change, negative = cytotoxic [2]: 8.27% [at 0.597 µM]
activity change, negative = cytotoxic [3]: 0.435% [at 0.597 µM]
activity change, negative = cytotoxic [4]: 13% [at 0.745 µM]
activity change, negative = cytotoxic [5]: 21.8% [at 0.597 µM]
activity change, negative = cytotoxic [6]: 10.9% [at 0.597 µM]
activity change, negative = cytotoxic [7]: -13% [at 0.741 µM]
activity change, negative = cytotoxic [8]: 28.6% [at 0.597 µM]
activity change, negative = cytotoxic [9]: 27.7% [at 0.597 µM]

C[C@@H](O)[C@H]1C(=O)N2C(C(=O)O)=C(SCCN=CN)C[C@H]12
Potency [1]: inactive
Potency [2]: inactive
Potency [3]: inactive
Potency [4]: inactive
Potency [5]: inactive
Potency [6]: inactive
Potency [7]: inactive
Potency [8]: inactive
Potency [9]: inactive

C[C@]12CCC(=O)C=C1CC[C@@H]1[C@@H]2C(=O)C[C@@]2(C)[C@H]1CC[C@]2(O)C(=O)CO
Potency [1]: inactive
Potency [2]: inactive
Potency [3]: inactive
Potency [4]: inactive
Potency [5]: inactive
Potency [6]: inactive
Potency [10]: inactive
Potency [8]: inactive
Potency [9]: inactive
